Here are results for 11 molecules from PubChem BioAssay (Tox21).

Unmarked numbers belong to inactive results. Results filed as inconclusive are left out. Calls of active or inactive are those of the source. The call rests on the fitted dose curve; in most records, active means well fitted curve in the direction sought with a large enough effect in the repeat runs; inconclusive means weak or mixed curves; inactive means no such curve, though single readings can be large; an effect the other way counts as inactive or inconclusive.

Test [1] can be described thus: Human pregnane X receptor (PXR) small molecule agonists, qHTS cell viability counter screen (AID 1346977). Further: nearly all actives have a fitted effect of over 50% in size. Further: potency means the concentration at half of the fitted maximal effect. Put shortly: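 Same-well viability read: CellTiter-Fluor added after 23 hr compound exposure, fluorescence measured 1 hr later. Cells were PXR-Luc HepG2 seeded at 2,000/well in 5% charcoal-stripped FBS medium, rested 5 hr before dosing at 37 C.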
Test [2] is described as follows: Caspase-3/7 induction in HepG2 cells by small molecules, qHTS assay (AID 1346978). Further: nearly all actives have a fitted effect of over 15% in size. The essentials: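 Caspase-3/7 induction was measured by Caspase-Glo 3/7 luminescence (30 min, room temperature) after a 17 hr compound exposure of wild-type HepG2 cells seeded at 2,000 per well and pre-incubated 5 hr.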
A short description of test [3]: Caspase-3/7 induction in CHO-K1 cells by small molecules, qHTS assay (AID 1346980). Further: nearly all actives have a fitted effect of over 15% in size. The essentials:
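Luminescent Caspase-Glo 3/7 read (30min, room temperature) quantified apoptosis induction. Cells were wild-type CHO-K1, treated with compound for 17hr at 37 C and 5% CO2.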

The nature of test [4]: Caspase-3/7 induction in HepG2 cells by small molecules, qHTS cell viability counter screen (AID 1346981). Further: nearly all actives have a fitted effect of over 30% in size. Further: potency means the concentration at half of the fitted maximal effect. On activity change, negative = cytotoxicity: series mostly up to about 92 µM. The essentials:
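Counter screen for cytotoxicity: HepG2 exposed 16 hr to compounds, then CellTiter-Fluor viability signal (fluorescence, 1 hr reagent incubation).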
(In general: In qHTS, concentration-response curves come from the screen itself.)

Test [5] deals with Nuclear receptor subfamily 1 group I member 2 (Homo sapiens) (UniProt O75469). The test is described as follows: Human pregnane X receptor (PXR) small molecule agonists, qHTS assay (AID 1346982). Further: nearly all actives have a fitted effect of over 35% in size. Further: potency means the concentration at half of the fitted maximal effect. Put shortly: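 Luminescence (ONE-Glo, 30 min RT) after 24 hr compound exposure of PXR-Luc HepG2 cells; cells rested 5 hr post-plating in 5% charcoal-stripped FBS medium.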
Test [6] deals with Cytochrome P450 2D6 (Homo sapiens) (UniProt P10635). Briefly: Cytochrome P450 Family 2 Subfamily D Member 6 (CYP2D6) small molecule antagonists: luciferase reporter qHTS assay (AID 1671196). Further: nearly all actives have a fitted effect of over 50% in size. Further: potency means the concentration at half of the fitted maximal effect. On activity change, negative = inhibition: series mostly up to about 120 µM. Put shortly:
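Inhibition of CYP2D6 was gauged by loss of luminescence, since light produced tracks the luciferin generated from a proluciferin substrate. A 10 min room-temperature preincubation preceded 1 h NADPH-supported turnover.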
Background: In a reporter assay the amount or activity of a reporter protein is the signal.

For test [7], the target named is Cytochrome P450 2C19 (Homo sapiens) (UniProt P33261). Briefly: Cytochrome P450 Family 2 Subfamily C Member 19 (CYP2C19) small molecule antagonists: luciferase reporter qHTS assay (AID 1671197). Further: nearly all actives have a fitted effect of over 65% in size. Further: potency means the concentration at half of the fitted maximal effect. On activity change, negative = inhibition: series mostly up to about 120 µM. Put shortly:
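Relative luminescence units recorded 20 min after the detection reagent stopped a 1 h, 37C CYP2C19 reaction on proluciferin substrate, which was started by NADPH regeneration following 10 min room-temperature compound preincubation; ketoconazole positive control.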

The target in test [8] is Cytochrome P450 1A2 (Homo sapiens) (UniProt P05177). The test is described as follows: Cytochrome P450 Family 1 Subfamily A Member 2 (CYP1A2) small molecule antagonists: luciferase reporter qHTS assay (AID 1671199). Further: nearly all actives have a fitted effect of over 50% in size. Further: potency means the concentration at half of the fitted maximal effect. On activity change, negative = inhibition: series mostly up to about 120 µM. The essentials: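 Signal from luciferin formed by CYP1A2 from a proluciferin substrate is read as luminescence, expressed in relative luminescence units. Compounds sit with enzyme 10 min, NADPH-driven reaction runs 1 h, all at room temperature.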

For test [9], the target named is Voltage-gated inwardly rectifying potassium channel KCNH2 (Homo sapiens) (UniProt Q12809). The test is described as follows: Human Ether-a-go-go-Related Gene (hERG) channel small molecule antagonists: fluorescence cell-based qHTS assay (AID 1671200). Further: series mostly up to about 77 µM; nearly all actives have a fitted effect of over 50% in size. The essentials:
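Thallium flux as potassium surrogate: FluxOR II dye loaded 1 h at room temperature into hERG-expressing U2OS cells, then stimulus buffer added after 10 min. Kinetic 480 nm excitation/540 nm emission read, 2 min.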

The target of test [10] is Cytochrome P450 3A4 (Homo sapiens) (UniProt P08684). Briefly: Cytochrome P450 Family 3 Subfamily A Member 4 (CYP3A4) small molecule antagonists: luciferase reporter qHTS assay (AID 1671201). Further: nearly all actives have a fitted effect of over 50% in size. Further: potency means the concentration at half of the fitted maximal effect. On activity change, negative = inhibition: series mostly up to about 120 µM. The essentials: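 Recombinant human CYP3A4 converts a proluciferin substrate to luciferin over 1 h at room temperature after NADPH regeneration solution is added (compound preincubated 10 min); detection reagent stops reaction, luminescence read 20 min later as relative units.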

The target of test [11] is Cytochrome P450 2C9 (Homo sapiens) (UniProt P11712). The test is described as follows: Cytochrome P450 Family 2 Subfamily C Member 9 (CYP2C9) small molecule antagonists: luciferase reporter qHTS assay (AID 1671198). Further: nearly all actives have a fitted effect of over 50% in size. Further: potency means the concentration at half of the fitted maximal effect. On activity change, negative = inhibition: series mostly up to about 120 µM. Put shortly:
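Enzyme-substrate mix preincubated with compound 10 min at room temperature; reaction started with NADPH regeneration solution, 1 h 37C. Luminescent luciferin product read after 20 min detection reagent.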
On the % scale 0 is the no-effect control and ±100 the full control effect.

Cytochrome P450 3A4 (Homo sapiens), sequence (P08684 whole entry, looked up): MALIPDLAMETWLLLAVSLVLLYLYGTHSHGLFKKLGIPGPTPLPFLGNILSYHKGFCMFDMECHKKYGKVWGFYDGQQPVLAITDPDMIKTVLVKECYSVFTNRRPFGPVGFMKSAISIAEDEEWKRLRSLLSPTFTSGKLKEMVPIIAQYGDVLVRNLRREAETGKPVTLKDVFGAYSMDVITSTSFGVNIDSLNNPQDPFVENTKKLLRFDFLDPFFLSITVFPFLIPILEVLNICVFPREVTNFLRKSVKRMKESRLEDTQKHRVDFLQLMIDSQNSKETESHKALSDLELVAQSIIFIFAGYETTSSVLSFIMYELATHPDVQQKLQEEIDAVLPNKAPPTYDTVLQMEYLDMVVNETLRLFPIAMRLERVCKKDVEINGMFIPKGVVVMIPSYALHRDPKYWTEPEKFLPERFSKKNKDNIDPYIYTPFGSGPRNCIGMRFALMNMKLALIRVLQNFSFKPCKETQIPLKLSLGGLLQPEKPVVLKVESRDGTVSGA
Cytochrome P450 2C19 (Homo sapiens), sequence (P33261 whole entry, looked up): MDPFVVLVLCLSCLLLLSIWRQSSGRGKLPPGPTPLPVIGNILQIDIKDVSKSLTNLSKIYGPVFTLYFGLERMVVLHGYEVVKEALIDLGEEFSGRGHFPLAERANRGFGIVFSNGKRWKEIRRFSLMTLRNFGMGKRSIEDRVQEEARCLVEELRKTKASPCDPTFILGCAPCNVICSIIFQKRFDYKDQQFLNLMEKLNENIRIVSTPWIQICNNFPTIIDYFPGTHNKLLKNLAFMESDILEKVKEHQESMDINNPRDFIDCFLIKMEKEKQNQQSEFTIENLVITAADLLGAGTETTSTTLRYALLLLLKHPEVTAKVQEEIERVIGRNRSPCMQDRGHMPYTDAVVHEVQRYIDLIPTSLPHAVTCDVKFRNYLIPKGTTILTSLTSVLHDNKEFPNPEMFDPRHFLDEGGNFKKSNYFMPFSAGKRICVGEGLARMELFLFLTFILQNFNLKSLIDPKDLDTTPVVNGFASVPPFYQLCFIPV
Cytochrome P450 2C9 (Homo sapiens), sequence (P11712 whole entry, looked up): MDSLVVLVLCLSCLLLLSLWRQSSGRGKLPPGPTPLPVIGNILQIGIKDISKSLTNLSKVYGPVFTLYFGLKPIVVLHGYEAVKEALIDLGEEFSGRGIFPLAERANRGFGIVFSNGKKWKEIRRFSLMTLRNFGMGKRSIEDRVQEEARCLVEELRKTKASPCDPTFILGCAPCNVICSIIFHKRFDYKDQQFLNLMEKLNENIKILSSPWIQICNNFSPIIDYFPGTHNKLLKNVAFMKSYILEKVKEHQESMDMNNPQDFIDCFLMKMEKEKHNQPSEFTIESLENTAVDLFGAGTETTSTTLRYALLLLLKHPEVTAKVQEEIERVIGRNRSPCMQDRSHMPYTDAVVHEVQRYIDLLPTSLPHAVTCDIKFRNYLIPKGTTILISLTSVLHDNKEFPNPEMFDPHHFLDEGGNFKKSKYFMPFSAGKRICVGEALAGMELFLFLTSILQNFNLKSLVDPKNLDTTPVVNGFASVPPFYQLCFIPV
Cytochrome P450 1A2 (Homo sapiens), sequence (P05177 whole entry, looked up): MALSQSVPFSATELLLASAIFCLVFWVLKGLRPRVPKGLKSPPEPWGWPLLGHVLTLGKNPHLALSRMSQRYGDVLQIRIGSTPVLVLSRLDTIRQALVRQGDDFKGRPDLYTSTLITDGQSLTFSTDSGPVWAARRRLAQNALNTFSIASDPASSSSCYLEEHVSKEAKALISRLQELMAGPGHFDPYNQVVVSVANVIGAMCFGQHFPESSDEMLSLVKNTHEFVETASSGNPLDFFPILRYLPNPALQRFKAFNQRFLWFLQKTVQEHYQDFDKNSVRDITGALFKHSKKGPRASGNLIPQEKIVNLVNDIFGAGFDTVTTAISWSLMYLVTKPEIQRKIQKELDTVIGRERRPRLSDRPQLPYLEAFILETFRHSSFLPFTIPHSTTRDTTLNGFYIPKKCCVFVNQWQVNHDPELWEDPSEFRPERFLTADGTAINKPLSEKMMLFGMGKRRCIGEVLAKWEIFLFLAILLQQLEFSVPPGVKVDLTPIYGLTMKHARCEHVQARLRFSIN
Voltage-gated inwardly rectifying potassium channel KCNH2 (Homo sapiens), sequence (Q12809 whole entry, looked up): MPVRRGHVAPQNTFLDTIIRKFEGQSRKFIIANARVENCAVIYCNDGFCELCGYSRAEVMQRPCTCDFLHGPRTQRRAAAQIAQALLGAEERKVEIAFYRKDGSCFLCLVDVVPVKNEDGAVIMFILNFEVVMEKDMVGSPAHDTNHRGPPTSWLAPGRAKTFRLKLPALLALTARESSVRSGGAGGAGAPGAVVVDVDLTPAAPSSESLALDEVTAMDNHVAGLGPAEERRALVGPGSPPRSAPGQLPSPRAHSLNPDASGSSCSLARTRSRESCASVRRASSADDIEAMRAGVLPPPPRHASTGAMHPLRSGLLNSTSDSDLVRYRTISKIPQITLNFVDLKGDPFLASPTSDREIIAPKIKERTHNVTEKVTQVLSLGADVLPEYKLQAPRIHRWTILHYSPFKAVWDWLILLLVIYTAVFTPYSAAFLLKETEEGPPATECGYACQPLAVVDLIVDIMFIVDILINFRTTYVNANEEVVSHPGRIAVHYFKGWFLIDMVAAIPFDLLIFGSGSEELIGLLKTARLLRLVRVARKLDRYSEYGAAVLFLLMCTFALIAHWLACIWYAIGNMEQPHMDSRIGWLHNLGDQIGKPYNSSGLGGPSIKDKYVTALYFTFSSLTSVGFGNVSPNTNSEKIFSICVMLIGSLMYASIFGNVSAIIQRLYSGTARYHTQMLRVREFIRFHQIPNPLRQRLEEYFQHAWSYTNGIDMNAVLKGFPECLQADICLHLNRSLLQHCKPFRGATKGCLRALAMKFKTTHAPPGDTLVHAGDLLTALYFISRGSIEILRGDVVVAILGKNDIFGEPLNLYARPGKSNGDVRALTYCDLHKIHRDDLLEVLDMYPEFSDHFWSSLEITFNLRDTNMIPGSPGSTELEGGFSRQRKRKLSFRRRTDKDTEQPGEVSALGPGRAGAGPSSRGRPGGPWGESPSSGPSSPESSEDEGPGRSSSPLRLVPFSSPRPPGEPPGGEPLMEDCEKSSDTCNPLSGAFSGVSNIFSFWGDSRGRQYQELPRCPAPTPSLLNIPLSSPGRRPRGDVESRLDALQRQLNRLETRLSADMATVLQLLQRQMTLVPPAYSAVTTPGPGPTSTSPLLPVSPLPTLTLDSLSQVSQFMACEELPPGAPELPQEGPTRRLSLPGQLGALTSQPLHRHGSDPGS
Cytochrome P450 2D6 (Homo sapiens), sequence (P10635 whole entry, looked up): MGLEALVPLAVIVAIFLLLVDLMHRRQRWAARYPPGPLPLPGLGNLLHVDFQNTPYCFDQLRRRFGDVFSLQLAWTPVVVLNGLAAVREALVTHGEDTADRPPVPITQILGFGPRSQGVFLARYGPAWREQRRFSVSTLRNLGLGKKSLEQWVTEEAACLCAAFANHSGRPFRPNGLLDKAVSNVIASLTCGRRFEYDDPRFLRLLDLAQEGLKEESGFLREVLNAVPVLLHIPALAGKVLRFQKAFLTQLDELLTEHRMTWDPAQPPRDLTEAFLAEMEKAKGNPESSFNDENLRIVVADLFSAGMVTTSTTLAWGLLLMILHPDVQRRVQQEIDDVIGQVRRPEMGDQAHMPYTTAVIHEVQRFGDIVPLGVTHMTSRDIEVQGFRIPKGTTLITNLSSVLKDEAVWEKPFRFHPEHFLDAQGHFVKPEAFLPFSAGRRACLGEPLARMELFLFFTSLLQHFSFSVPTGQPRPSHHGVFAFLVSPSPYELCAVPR
Nuclear receptor subfamily 1 group I member 2 (Homo sapiens), sequence (O75469 whole entry, looked up): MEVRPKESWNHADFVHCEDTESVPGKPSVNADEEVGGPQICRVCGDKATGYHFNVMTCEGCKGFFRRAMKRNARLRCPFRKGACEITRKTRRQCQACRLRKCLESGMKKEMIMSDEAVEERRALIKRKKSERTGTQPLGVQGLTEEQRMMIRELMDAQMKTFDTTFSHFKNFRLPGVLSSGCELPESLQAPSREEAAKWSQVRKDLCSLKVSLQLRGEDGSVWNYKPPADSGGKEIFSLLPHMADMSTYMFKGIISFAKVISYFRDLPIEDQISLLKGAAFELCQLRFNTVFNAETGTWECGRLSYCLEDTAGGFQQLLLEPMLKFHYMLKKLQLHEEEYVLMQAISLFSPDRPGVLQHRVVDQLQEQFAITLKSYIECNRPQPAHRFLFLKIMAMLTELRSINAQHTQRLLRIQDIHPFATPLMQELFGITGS

Take `C1CCN(CN2CCCCC2)CC1`: the Potency result in [1], in test [2], in test [3], in test [4], in test [5] and in test [7] was “inactive” throughout. Further, the Potency result in test [8], in test [9] and in test [10] was “inactive” in each case. For the same molecule, in test [6], the Potency is 7.1 µM (active).

In the case of `O=C(Nc1ccccc1)c1cc([N+](=O)[O-])ccc1Cl`, the Potency entry in [1], in test [2], in test [3], in test [4] and in test [9] was “inactive” throughout. Moreover, the Potency in [5] is 61.1 µM (active); in test [7], 22.4 µM (active); in [11] it was 31.7 µM (active); in test [8], 7.96 µM (active); in [10], 35.6 µM (active).

In the case of `CCCc1ccc(OC)cc1`, the Potency result in test [1], in test [2], in test [3], in [4], in test [5] and in test [6] was “inactive” in each case. For the same molecule, the Potency entry in [9] and in test [10] was “inactive” throughout. Also, in test [7], the Potency was 63.7 µM (active).

On to `Cc1cc(SC2=C(O)C[C@@](CCc3ccc(N)cc3)(C(C)C)OC2=O)c(C(C)(C)C)cc1CO`, for which the Potency entry in test [1], in [2], in test [3], in test [4], in [6] and in [8] was “inactive” in each case. The Potency result in [9] was “inactive”. The Potency in test [5] was 30.6 µM (active); in test [10], 3.99 µM (active).

In the case of `Oc1ccc(Oc2ccccc2)cc1`, the Potency entry in test [1], in test [2], in test [3], in [4], in [9] and in [10] was “inactive” in each case. The values for the Potency in test [5], in test [6] and in [7] were 46.1 µM (active), 26.8 µM (active) and 26.8 µM (active), respectively.

`CC(CCl)OC(C)CCl` (stereo not drawn): the Potency result in test [1], in [2], in test [3], in test [4], in test [5] and in [7] was “inactive” throughout. Moreover, the Potency entry in test [11], in test [9] and in test [10] was “inactive” in each case.

As to `CCCCCCOC(=O)c1ccccc1`, the Potency entry in test [1], in test [2], in test [3], in [4], in [5] and in test [6] was “inactive” each time. For the same molecule, the Potency entry in test [7], in test [11], in [9] and in [10] was “inactive” each time. For the same molecule, the Potency in test [8] was 20 µM (active).

For `COC(=O)/C=C/C(C)=C\C=C\C(C)=C\C=C\C=C(C)\C=C\C=C(C)\C=C\C(=O)O`, the Potency result in test [1], in test [2], in test [3], in test [4], in test [8] and in [9] was “inactive” throughout. The results for the Potency in test [5] and in [6] were 54.5 µM (active) and 39.9 µM (active), respectively.

In the case of `FC1(F)C(F)(F)C(F)(F)C2(F)C(F)(C1(F)F)C(F)(F)C(F)(F)C1(F)C(F)(F)C(F)(F)C(F)(F)C(F)(F)C12F` (stereo not drawn), the Potency result in [1], in [2], in test [3], in [4], in test [5] and in [6] was “inactive” throughout. Also, the Potency entry in [7], in [11], in test [9] and in test [10] was “inactive” each time.

Regarding `O=C1c2ccccc2C(=O)C1c1ccc2cc(S(=O)(=O)O)cc(S(=O)(=O)O)c2n1`, the Potency is 37.2 µM (active) in test [1], 33.1 µM (active) in test [4] and 43.2 µM (active) in test [8]. Besides, the Potency result in test [2], in test [3], in [5], in test [6] and in [10] was “inactive” each time.

With `O=C(O)c1ccc2c(c1)nc(C(=O)NC1CCN(C3CC3)CC1)n2Cc1cc(-c2ccc(Cl)s2)on1`, the activity change, negative = cytotoxicity in test [1] is 17.8% [at 19 µM]; in [4], 3.23% [at 19 µM]. In [2], the caspase activation is -0.956% [at 19 µM]. In addition, in test [3], the caspase-3/7 activation is 9.35% [at 19 µM]. Further, in test [5], the activation was -32.3% [at 19 µM]. The activity change, negative = inhibition in test [7] was 14.2% [at 23.6 µM]; in test [11], -6.17% [at 23.6 µM]; in [8] it was 0.996% [at 23.6 µM]; in [9] it was -1.6% [at 15.8 µM]; in test [10] it was 1.57% [at 23.6 µM].
